This is an account of results in PubChem BioAssay (NCI).

Molecules are shown by their SMILES. Compounds without any hit were thinned out: in the full panel of roughly 83,000, 20% have a hit.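 A percent growth of 40 corresponds to 60% growth inhibition; 0 means no net growth; -100 means all cells died. Active threshold: below 10.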 Unmarked numbers belong to inactive results. Activity calls are given as the source filed them.

Among the test systems are HCT-15 colon; HT29 colon; SNB-19 CNS; U251 CNS; PC-3 prostate; SK-MEL-5 melanoma; UACC-62 melanoma; LOX IMVI melanoma; SK-MEL-28 melanoma; SK-MEL-2 melanoma; EKVX NSCLC; SN12C renal; UO-31 renal; TK-10 renal; ACHN renal; CAKI-1 renal; CCRF-CEM leukemia; MOLT-4 leukemia; A498 renal; SNB-75 CNS.
Assay in all cases: NCI-60 one-dose screen, 48 h (100 = growth as untreated, 0 = no growth, -100 = all killed)
What all share (conditions): 10 µM unless noted

In the case of `COc1ccc(C(=O)c2cc(C)c(OC)c(C)c2)c(OC)c1N(C(=O)C(Cl)Cl)C(=O)C(Cl)Cl`, the growth in the assay with HCT-15 colon was 7.03% (active); in the assay on HT29 colon, 1.22% (active); in the assay with SNB-19 CNS, 26.4%; with U251 CNS, 19.2%; in the assay on PC-3 prostate, 18.1%; in the assay with SK-MEL-5 melanoma it was 0.812% (active). The growth in the assay on UACC-62 melanoma is 38.8%; in the assay with LOX IMVI melanoma it was 20.3%; in the assay on SK-MEL-28 melanoma, 49.8%; with SK-MEL-2 melanoma it was 27.2%; in the assay with EKVX NSCLC, 56.9%; with SN12C renal, 35.5%. The growth in the assay with UO-31 renal is 37.8%; in the assay on TK-10 renal, 43.8%; with ACHN renal, 22.2%; in the assay on CAKI-1 renal it was 43.2%; in the assay on CCRF-CEM leukemia, 10.7%; in the assay on MOLT-4 leukemia it was 22.6%.
As for `CCN(CCNc1cc(OC)cc2cccnc12)CCc1ccccc1`, the growth with HCT-15 colon was 73.1%; with HT29 colon, 70%; in the assay with SNB-19 CNS, 98.1%; in the assay with U251 CNS, 101%; with PC-3 prostate it was 87.5%; in the assay with SK-MEL-5 melanoma, 95.3%. The growth in the assay with UACC-62 melanoma is 99.8%; in the assay on LOX IMVI melanoma, 86.5%; with SK-MEL-28 melanoma, 102%; in the assay on SK-MEL-2 melanoma, 101%; in the assay with SN12C renal, 91.3%; in the assay with UO-31 renal it was 70.8%. Besides, the growth is 101% in the assay with TK-10 renal, 84.7% in the assay on CAKI-1 renal, 92.2% with A498 renal and 73.7% in the assay with CCRF-CEM leukemia.
`O=c1nc2n(nc1/C=C/c1ccco1)CC(c1ccc(Cl)cc1)=NN2`: the growth with HCT-15 colon is 135%; in the assay on HT29 colon it was 109%; in the assay on SNB-19 CNS, 96.5%; in the assay on PC-3 prostate, 97.6%; in the assay with SK-MEL-5 melanoma, 99.9%; with UACC-62 melanoma, 97.6%. Also, the growth with LOX IMVI melanoma is 113%; with SK-MEL-28 melanoma, 120%; in the assay with SK-MEL-2 melanoma, 30.3%; with EKVX NSCLC, 72.1%; in the assay with SN12C renal, 136%; in the assay with UO-31 renal, 64%. Moreover, the growth in the assay on TK-10 renal was 104%; in the assay with ACHN renal it was 122%; in the assay with CAKI-1 renal, 94%; in the assay with A498 renal, 107%; in the assay on CCRF-CEM leukemia, 98%; with MOLT-4 leukemia, 84.2%.
`Clc1cc(Cl)cc(N2N=C(c3cccc(Nc4ccncc4)c3)CC2c2ccccc2)c1` (centres undefined): the growth was -71.9% (active) in the assay on HCT-15 colon; 1.2% (active) in the assay with HT29 colon; 88.9% with SNB-19 CNS; -31.3% (active) in the assay on U251 CNS; 49.4% in the assay with PC-3 prostate; 79.9% in the assay with SK-MEL-5 melanoma. The growth in the assay on UACC-62 melanoma was 99%; with LOX IMVI melanoma, -81.2% (active); in the assay with SK-MEL-28 melanoma, 11%; with SK-MEL-2 melanoma it was 97.1%; with EKVX NSCLC, 87.6%; in the assay on SN12C renal, 71.4%. The growth in the assay with UO-31 renal was 62%; with TK-10 renal, 89.9%; in the assay with ACHN renal, 14.9%; with CAKI-1 renal, 27%; with A498 renal it was 103%; with CCRF-CEM leukemia it was 28.3%. The growth in the assay with MOLT-4 leukemia was 2.51% (active).
`COc1ccc(-c2c(-c3ccccc3)noc2N)cc1OC`: the growth in the assay with HCT-15 colon is 100%; in the assay on HT29 colon it was 101%; in the assay with SNB-19 CNS, 109%; with U251 CNS it was 98%; in the assay with PC-3 prostate, 98.8%; with SK-MEL-5 melanoma, 97.3%. The growth with UACC-62 melanoma is 95%; with LOX IMVI melanoma, 105%; in the assay with SK-MEL-28 melanoma it was 112%; in the assay with SK-MEL-2 melanoma it was 98.5%; in the assay with EKVX NSCLC it was 99.7%; in the assay with SN12C renal, 105%. In addition, the growth in the assay with UO-31 renal is 91.5%; with TK-10 renal, 111%; with ACHN renal, 133%; with CAKI-1 renal, 110%; with A498 renal, 123%; in the assay on CCRF-CEM leukemia it was 98.1%. The growth with MOLT-4 leukemia is 99.3%.
On to `COc1ccc(/C(C)=N/NC(=O)CSc2nc3ccccc3c(=O)n2Cc2ccc(S(N)(=O)=O)cc2)c(OC)c1`, for which the growth was 96.2% with HCT-15 colon; 82.9% with SNB-75 CNS; 95.5% with SNB-19 CNS; 103% with U251 CNS; 97.1% in the assay on PC-3 prostate; 98% in the assay with SK-MEL-5 melanoma. The growth with UACC-62 melanoma was 96.9%; with LOX IMVI melanoma it was 94.2%; in the assay on SK-MEL-28 melanoma it was 110%; in the assay with SK-MEL-2 melanoma, 115%; in the assay with EKVX NSCLC, 89.9%; with SN12C renal, 100%. For the same molecule, the growth in the assay on UO-31 renal was 80%; in the assay on TK-10 renal, 108%; in the assay with ACHN renal it was 105%; in the assay on CAKI-1 renal it was 89.9%; in the assay with CCRF-CEM leukemia, 104%; in the assay on MOLT-4 leukemia, 97.9%.
With `CC(Oc1ccc(C(=O)NS(=O)(=O)C(C)(C)C)cc1C(F)(F)F)c1ccc(Oc2ccccc2)cn1` (centres undefined), the growth was 41.5% in the assay with HCT-15 colon; 48.1% with SNB-75 CNS; 63.8% in the assay with SNB-19 CNS; 58.1% in the assay on U251 CNS; 93.8% in the assay on PC-3 prostate; 45.1% with SK-MEL-5 melanoma. Moreover, the growth is 36.7% in the assay with UACC-62 melanoma; 60.1% with LOX IMVI melanoma; 61% in the assay with SK-MEL-28 melanoma; 86.5% in the assay on EKVX NSCLC; 86.1% in the assay with SN12C renal; 67.9% in the assay with UO-31 renal. Also, the growth in the assay with TK-10 renal was 79.7%; in the assay with ACHN renal it was 89.4%; with CAKI-1 renal it was 40.8%; with CCRF-CEM leukemia it was 74.1%; in the assay with MOLT-4 leukemia it was 98.5%.
Consider `Cc1nc2sc(C(=O)Nc3ccccc3)c(N)c2cc1C(=O)c1ccc(C(F)(F)F)cc1`, for which the growth with HCT-15 colon is 103%; in the assay with SNB-75 CNS it was 17.4%; in the assay on SNB-19 CNS, 96.3%; with U251 CNS it was 102%; with PC-3 prostate, 102%; in the assay on SK-MEL-5 melanoma, 98.1%. Further, the growth is 95.3% with UACC-62 melanoma; 96.9% with LOX IMVI melanoma; 99.7% in the assay on SK-MEL-28 melanoma; 101% in the assay with SK-MEL-2 melanoma; 79.3% with EKVX NSCLC; 99.6% in the assay on SN12C renal. Besides, the growth is 90.7% with UO-31 renal; 104% in the assay on TK-10 renal; 80% in the assay on ACHN renal; 83.6% with CAKI-1 renal; 5.8% (active) in the assay on A498 renal; 102% in the assay on CCRF-CEM leukemia. Also, in the assay on MOLT-4 leukemia, the growth is 108%.
